Only some compounds are listed: those with a hit (about 3.9% of all), similar ones and a draw of the others.
CCHF vOTU inh-1: CCHFV vOTU protease inhibitors, primary screen, biochemical, Pep-AMC substrate, fluorescence | Crimean-Congo hemorrhagic fever virus L polyprotein viral ovarian tumor (vOTU) protease … | inhibition, % at 11.5 µM | hit rate 0.55% among 370,000 | AID 651958, 2012; in the data active means inhibition above about 30%; further: 0% = vehicle wells with enzyme and 100% = no enzyme wells
Anthrax LF prot: Bacillus anthracis LF protease inhibitors, primary screen, biochemical, multiplex microsphere, MLPCN library; Lethal factor (Bacillus anthracis), P15917; multiplex microsphere protease cleavage assay; inhibition, % at 10 µM; hit rate 0.12% among 360,000; AID 588501, 2011; further: plate controls were buffer without enzyme for full effect and enzyme alone for no effect
Target sequence (P15917 whole entry, looked up): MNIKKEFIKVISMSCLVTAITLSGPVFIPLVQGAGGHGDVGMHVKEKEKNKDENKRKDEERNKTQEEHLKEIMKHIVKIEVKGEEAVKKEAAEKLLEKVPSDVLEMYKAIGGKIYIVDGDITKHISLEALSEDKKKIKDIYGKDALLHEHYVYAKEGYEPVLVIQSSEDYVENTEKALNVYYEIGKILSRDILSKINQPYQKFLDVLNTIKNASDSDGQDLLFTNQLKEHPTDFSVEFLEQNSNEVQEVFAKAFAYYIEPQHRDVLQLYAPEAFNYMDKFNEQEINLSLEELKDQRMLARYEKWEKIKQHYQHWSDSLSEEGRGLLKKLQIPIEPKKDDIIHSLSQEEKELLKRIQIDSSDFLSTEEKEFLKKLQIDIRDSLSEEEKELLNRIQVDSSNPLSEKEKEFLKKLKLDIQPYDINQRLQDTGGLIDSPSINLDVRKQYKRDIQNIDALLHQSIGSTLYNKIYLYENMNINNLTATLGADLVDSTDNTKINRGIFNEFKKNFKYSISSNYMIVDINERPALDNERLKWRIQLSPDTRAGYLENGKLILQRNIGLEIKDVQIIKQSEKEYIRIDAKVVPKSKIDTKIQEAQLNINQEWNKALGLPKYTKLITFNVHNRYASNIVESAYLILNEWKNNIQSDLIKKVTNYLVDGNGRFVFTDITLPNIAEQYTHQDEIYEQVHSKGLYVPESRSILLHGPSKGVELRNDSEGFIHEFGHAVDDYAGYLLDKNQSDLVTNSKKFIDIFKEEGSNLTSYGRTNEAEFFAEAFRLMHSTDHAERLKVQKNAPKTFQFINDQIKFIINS
BoNT F protease: BoNT/F light chain protease inhibitors, primary screen, biochemical, flow cytometry, MLPCN library. Multiplex microsphere protease cleavage assay. hit rate 0.22% among 360,000. inhibition, % at 10 µM; in the data active means inhibition above about 35%, passing the limit was not always enough; further: plate controls were buffer without enzyme for full effect and enzyme alone for no effect
BoNT A protease: BoNT/A light chain protease inhibitors, primary screen, biochemical, flow cytometry, MLPCN library; Botulinum neurotoxin type A light chain protease (Clostridium botulinum A str. ATCC 3502); multiplex microsphere protease substrate cleavage; inhibition, % at 10 µM; hit rate 0.17% among 360,000; AID 588499, 2011; further: plate controls were buffer without enzyme for full effect and enzyme alone for no effect
3CLpro inhibitor: SARS-CoV 3CLpro protease inhibitors, primary screen, biochemical, quenched FRET; inhibition, % at 6 µM; Replicase polyprotein 1ab (Severe acute respiratory syndrome coronavirus), P0C6X7; recombinant SARS-CoV 3CLpro, quenched FRET peptide cleavage; hit rate 0.14% among 290,000; in the data active means inhibition above about 12%
Bead autofluor: flagged as autofluorescent in microsphere protease counterscreen. compound autofluorescence counterscreen, microsphere flow cytometry; stronger effect = higher value. fluorescence intensity (test concentration not listed). hit rate 3.1% among 360,000; in the data active means fluorescence intensity above about 16000
CCHF vOTU inh-2: CCHFV vOTU protease inhibitors, confirmation, biochemical, Pep-AMC substrate, fluorescence. shares compounds with CCHF vOTU inh-1. Recombinant CCHFV vOTU. inhibition, % at 11.5 µM. hit rate 17% among 1,900. AID 686976, 2013; in the data active means inhibition above about 30%
Starred values were filed as active, the others as inactive; u = inconclusive; x = not tested or not shown. Unless noted, no stated cut-off is given here; in the data, active means inhibition above about 30%; inconclusive means no clear call, values can overlap the other calls; inactive means below that.

SMILES	CCHF vOTU inh-1	Anthrax LF prot	BoNT F protease	BoNT A protease	3CLpro inhibitor	Bead autofluor	CCHF vOTU inh-2
CCC(COC)Oc1cc(NCc2ccccc2)c2ncn(C(C)C)c2c1 (stereo not drawn)	70.4*	-1.3	-7.4	0.5	x	3744	69.5*
CC(C)(C)c1ccc(/C=N/Nc2nncn2N)cc1	88.7*	2.9	-6.7	2.0	0.4	3495	4.5
CCOCCOc1cc(NCc2ccccc2)c2ncn(C(C)C)c2c1	29.7*	5.9	9.2	0.9	x	4491	4.1
Cc1ccc(S(=O)(=O)CC(CN2CCOCC2)N2CCOCC2)cc1 (stereo not drawn)	-3.7	-0.1	-2.4	-0.2	-0.5	2503	x
CCN(CC)c1ccc(/C=N/Nc2cccc(C)c2)c(O)c1	18.4	0.0	-8.1	1.5	2.8	2470	x
O=C(O)CN1C(=O)/C(=C\c2cccc(OCc3ccc(F)cc3)c2)SC1=S	35.6*	-8.9	24.6	-2.8	10.7	3274	27.6
CN(C)c1ccc2cc(S(=O)(=O)O)cc(O)c2c1	38.2*	-5.5	-10.6	-0.5	x	3579	-93.1
COC(=O)[C@@]12C[C@@H](CC(=O)NCc3ccc(OC)c(OC)c3)C(=O)N(CCc3ccc(OC)c(OC)c3)C1=CCC(C)(C)C2	30.5*	x	x	x	x	x	-11.3
COc1ccc2c(c1)/C(=C/c1cnc[nH]1)C(=O)N2	7.7	-12.2	1.5	0.2	-2.6	6058	x
O=C(NCCc1nc(-c2ccccc2Cl)no1)C1CCCCC1	4.9	-0.2	-0.4	-0.2	x	4174	x
CC(C)(c1ccccc1)c1ccc(OCCn2cnc3ccccc3c2=O)cc1	31.3*	-4.2	u	0.6	0.2	4114	3.7
CCOC(=O)C1(CCc2ccccc2)CCN(C(=O)c2occc2C)CC1	32.2*	-3.1	-5.4	-2.2	0.2	4898	-7.5
COC(=O)C[C@H]1C=C[C@@H](NC(=O)Nc2c(C)noc2C)[C@@H](CO)O1	-2.1	x	x	x	x	x	x
CC(C)NC(=O)c1ccc(-n2c(=S)[nH]c3ccccc3c2=O)cc1	-19.2	x	x	x	-7.4	x	x
COc1ccc(NC(=O)CN(C)C(=O)CN2C(=O)NC3(CCCC3)C2=O)cc1	-5.4	2.4	4.9	-0.9	x	u	x
O=c1c2ccccc2sn1-c1cccc(Cl)c1	3.5	-1.0	1.4	2.7	x	3643	x
COc1cc(N)c2ncccc2c1OC	40.0*	0.2	-1.2	0.1	x	4036	3.3
COC(=O)Nc1ccc(S(=O)(=O)N2CCC(C(=O)N(C)C3CCCCC3)CC2)cc1	30.6*	-2.8	0.4	0.2	-4.9	4890	-19.1
CN(C)CCCNC(=O)c1cc(C(=O)c2c(Cl)cccc2Cl)c[nH]1	-10.1	-2.1	10.1	-1.6	0.2	3162	x
CCC(=O)NC(c1cccs1)c1cc([N+](=O)[O-])c2cccnc2c1O (stereo not drawn)	38.2*	-2.1	-12.9	-2.8	-2.2	2560	33.0*
CCc1nc(N2CCCCC2C(=O)O)c2oc3ccccc3c2n1 (stereo not drawn)	-4.0	-5.4	4.4	-1.2	-1.5	4994	x
CCCCOc1cc(NCc2ccccc2)c2ncn(C(C)C)c2c1	37.0*	-7.7	-2.4	-1.0	x	5119	10.3
Cc1cccc(/C=N/NC(=O)C(C)Nc2cccc3ccccc23)n1 (stereo not drawn)	114.9*	-0.1	-14.1	1.0	-16.5	7633	-19.4
CC(C)C[C@H](NC(=O)c1[nH]cnc1C(=O)Nc1ccccc1)C(=O)OC(C)(C)C	29.5*	1.7	-2.1	0.3	x	2799	16.2
COc1ccc(CNC(=O)c2c(C)oc3c2C(=O)c2ccccc2C3=O)cc1	54.0*	-6.2	-5.6	-0.4	-0.2	4089	47.9*
SMILES	CCHF vOTU inh-1	Anthrax LF prot	BoNT F protease	BoNT A protease	3CLpro inhibitor	Bead autofluor	CCHF vOTU inh-2
COc1cc(NCCCCCCN)c2ncccc2c1OC	102.1*	-62.3	-104.1	0.6	x	3052	93.5*
CCCCN(C)C(=O)c1cn(C(C)c2ccccc2)nn1 (stereo not drawn)	4.1	x	x	x	x	x	x
CC(=O)c1cc(-c2cc(C(=O)O)cc([N+](=O)[O-])c2)c(=O)n2c1CCC2	-2.5	x	x	x	x	x	x
O=C(NCc1ccco1)C1CCN(S(=O)(=O)c2ccccc2C(F)(F)F)CC1	30.5*	-8.3	9.7	-0.1	x	3817	-11.9
COc1ccc(NC(=O)Cc2c(Cl)cccc2Cl)cn1	2.3	-1.1	-1.8	-0.7	1.9	4486	x
COC(=O)[C@@H]1CCCN1C(=O)CCc1nnc(CCC2CCCCC2)o1	-7.9	-1.7	2.4	-0.6	-1.9	2329	x
O=C(CCN1C(=O)/C(=C\c2ccco2)SC1=S)Nc1ccc(C(=O)O)c(O)c1	33.6*	-0.8	-0.1	-0.6	7.0	4213	6.2
CCCCn1c(NS(=O)(=O)c2ccc(C)cc2)c(S(=O)(=O)c2ccccc2)c2nc3ccccc3nc21	89.9*	-0.9	0.2	3.0	3.5	7756	-60.2
O=C(Nc1ccccc1)Nc1ccc(Oc2ncnc3cc(Cl)ccc23)nc1	x	x	x	x	-2.4	x	x
Cc1ccc(S(=O)(=O)N2[C@@H](c3ccc(C(C)(C)C)cc3)C(C(=O)O)=CC[C@H]2c2ccc(Cl)cc2)cc1	41.8*	-0.8	1.5	-0.1	x	3767	13.0
COc1ccccc1-c1sc2cc3c(cc2c1-c1ccc(O)cc1)OCO3	29.7*	-4.0	-12.3	-1.5	x	4901	-1.6
COc1ccc(CN2C3CCC2CC(NC(=O)c2cc(OC)c(OC)c(OC)c2)C3)cc1 (stereo not drawn)	-9.2	x	x	x	2.9	x	x
O=C(CCc1nnc(C2CCCCC2)o1)N1CCN(Cc2ccccc2)CC1	-9.7	0.1	-0.5	-1.1	6.7	4727	x

Screening data: PubChem, several laboratories
